This note sets out measurements from PubChem BioAssay (NCATS).

Records with an inconclusive call do not appear. Values without a mark were called inactive. Active and inactive are the calls of the source. Calls follow the shape of the dose curve; as a rule, active = well fitted cell-killing curve with a large enough effect; inconclusive = small, poorly fitted or top-dose-only effect, or effect the other way; inactive = no such curve, though single readings can be large or run the other way.

Test [1] in a line: Quantitative High-Throughput drug screen in 47 multiple myeloma cell lines against the NCATS MIPE library collection: LP1_DSMZ cell viability assay (AID 1918982). Also: nearly all actives have a fitted effect of over 35% in size. The method, boiled down: (§1)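 ATP-based luminescence (CellTiter-Glo, 5 min RT incubation) quantified surviving cells following two days' treatment with MIPE 4.0 agents at 37 °C, 5% CO2.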
Test [2] is described as follows: Quantitative High-Throughput drug screen in 47 multiple myeloma cell lines against the NCATS MIPE library collection: KMS28PE_JCRB cell viability assay (AID 1918983). Also: nearly all actives have a fitted effect of over 35% in size. The method, boiled down: as §1
The nature of test [3]: Quantitative High-Throughput drug screen in 47 multiple myeloma cell lines against the NCATS MIPE library collection: L363_DSMZ cell viability assay (AID 1918984). Also: nearly all actives have a fitted effect of over 40% in size. The note with it: L363 myeloma viability, CellTiter-Glo ATP luminescence, 48 h; viability (% of control): at 45.8 µM (top of the series). In short, it runs like this: as §1
(In general: ATP-based viability assays read luminescence as a measure of living cells.)

Test [4] is described as follows: Quantitative High-Throughput drug screen in 47 multiple myeloma cell lines against the NCATS MIPE library collection: OCIMY7_PLB cell viability assay (AID 1918987). Also: nearly all actives have a fitted effect of over 65% in size. The note with it: OCI-MY7 myeloma viability, CellTiter-Glo ATP, 48 h; viability (% of DMSO): at 45.8 µM (top of the series). In short, it runs like this: as §1
A short description of test [5]: Quantitative High-Throughput drug screen in 47 multiple myeloma cell lines against the NCATS MIPE library collection: OCIMY5_PLB cell viability assay (AID 1918988). Also: nearly all actives have a fitted effect of over 65% in size. In short, it runs like this: as §1
Test [6] in a line: Quantitative High-Throughput drug screen in 47 multiple myeloma cell lines against the NCATS MIPE library collection: XG6_PLB cell viability assay (AID 1919865). Also: nearly all actives have a fitted effect of over 40% in size.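 As to viability (% of control): 100% = DMSO-only wells and 0% = media-only wells.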 In short, it runs like this:
as §1

Test [7] can be described thus: Quantitative High-Throughput drug screen in 47 multiple myeloma cell lines against the NCATS MIPE library collection: XG1_PLB cell viability assay (AID 1919866). Also: nearly all actives have a fitted effect of over 35% in size. The method, boiled down: as §1
A short description of test [8]: Quantitative High-Throughput drug screen in 47 multiple myeloma cell lines against the NCATS MIPE library collection: VP6_DJ cell viability assay (AID 1919867). Also: nearly all actives have a fitted effect of over 40% in size.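 As to viability (% of DMSO): 100% = DMSO-only wells and 0% = wells with media alone.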 The method, boiled down:
as §1

Test [9] in a line: Quantitative High-Throughput drug screen in 47 multiple myeloma cell lines against the NCATS MIPE library collection: UTMC2_PLB cell viability assay (AID 1919868). Also: nearly all actives have a fitted effect of over 55% in size. The note with it: CellTiter-Glo ATP luminescence, 48 h; viability (% of DMSO control): at 45.8 µM (top of the series). In short, it runs like this: as §1
The nature of test [10]: Quantitative High-Throughput drug screen in 47 multiple myeloma cell lines against the NCATS MIPE library collection: PE2_PLB cell viability assay (AID 1919869). Also: nearly all actives have a fitted effect of over 35% in size.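 As to viability (% of control): 100% = DMSO-only wells and 0% = cell-free media-only wells.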 The method, boiled down: as §1
Test [11] is described as follows: Quantitative High-Throughput drug screen in 47 multiple myeloma cell lines against the NCATS MIPE library collection: PCM6_Riken cell viability assay (AID 1919870). Also: nearly all actives have a fitted effect of over 30% in size.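 As to viability (% of control): 100% = DMSO-only wells and 0% = media-only wells.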 In short, it runs like this:
as §1

A short description of test [12]: Quantitative High-Throughput drug screen in 47 multiple myeloma cell lines against the NCATS MIPE library collection: OPM2_DSMZ cell viability assay (AID 1919872). Also: nearly all actives have a fitted effect of over 30% in size. The method, boiled down: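 Relative luminescence from CellTiter-Glo served as the viability signal, referenced to DMSO-treated (100%) and cell-free medium (0%) controls. Treatment lasted 48 hours at 37C with 500 cells per well.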

Test [13] in a line: Quantitative High-Throughput drug screen in 47 multiple myeloma cell lines against the NCATS MIPE library collection: KMS28BM_JCRB cell viability assay (AID 1919874). Also: nearly all actives have a fitted effect of over 35% in size. In short, it runs like this:
as §1

Test [14] can be described thus: Quantitative High-Throughput drug screen in 47 multiple myeloma cell lines against the NCATS MIPE library collection: KMS34_JCRB cell viability assay (AID 1918985). Also: nearly all actives have a fitted effect of over 40% in size. The method, boiled down:
as §1

Test [15] can be described thus: Quantitative High-Throughput drug screen in 47 multiple myeloma cell lines against the NCATS MIPE library collection: OPM1_PLB cell viability assay (AID 1918989). Also: nearly all actives have a fitted effect of over 40% in size.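 As to viability (% of control): 100% = DMSO-only wells and 0% = media-only wells.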 The method, boiled down: as §1
Test [16] can be described thus: Quantitative High-Throughput drug screen in 47 multiple myeloma cell lines against the NCATS MIPE library collection: SKMM1_PLB cell viability assay (AID 1919863). Also: nearly all actives have a fitted effect of over 35% in size. The note with it: SKMM1 myeloma viability, CellTiter-Glo ATP, 48 h; viability: active compounds read low. The method, boiled down:
as §1

A short description of test [17]: Quantitative High-Throughput drug screen in 47 multiple myeloma cell lines against the NCATS MIPE library collection: U266_ATCC cell viability assay (AID 1919864). Also: nearly all actives have a fitted effect of over 35% in size.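 As to viability (% of DMSO control): 0% = media-only wells without cells and 100% = DMSO-only wells.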 In short, it runs like this: as §1
Test [18] is described as follows: Quantitative High-Throughput drug screen in 47 multiple myeloma cell lines against the NCATS MIPE library collection: RPMI8226_ATCC cell viability assay (AID 1919871). Also: nearly all actives have a fitted effect of over 30% in size. The method, boiled down:
as §1

A short description of test [19]: Quantitative High-Throughput drug screen in 47 multiple myeloma cell lines against the NCATS MIPE library collection: KMS11_JCRBsus cell viability assay (AID 1919873). Also: nearly all actives have a fitted effect of over 50% in size.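 As to viability (% of control): 100% = DMSO-only wells and 0% = media-only wells without cells.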 In short, it runs like this: as §1
Potency is read from the fitted curve at half-maximal effect.

For `Clc1ccc(C2(c3ccc(-c4cn[nH]c4)cc3)CCNCC2)cc1`, the Potency in test [1] is 23.5 µM (active); in test [2], 14.8 µM (active); in [3] it was 2.35 µM (active); in test [4] it was 1.05 µM (active); in test [5], 16.6 µM (active); in [6] it was 3.72 µM (active). The Potency in test [7] was 18.7 µM (active); in test [8], 13.2 µM (active); in test [9] it was 148 nM (active); in [10], 11.8 µM (active); in [11], 6.62 µM (active); in test [12], 26.4 µM (active). The Potency in test [13] was 16600 nM (active).

In the case of `COC(=O)Nc1ccc(-c2nc(N3CCOCC3)c3cnn(C4CCN(C(=O)OC)CC4)c3n2)cc1`, the Potency in [1] is 0.235 µM (active); in test [2], 1.18 µM (active); in test [3], 0.0935 µM (active); in [14] it was 1.05 µM (active); in test [4] it was 0.0235 µM (active); in [5] it was 1.18 µM (active). In addition, the Potency in [15] is 0.372 µM (active); in test [16] it was 11.8 µM (active); in test [17], 1.32 µM (active); in test [7], 0.296 µM (active); in test [8], 0.148 µM (active); in [9], 59 nM (active). The Potency was 0.332 µM (active) in test [10]; 1.87 µM (active) in test [11]; 0.332 µM (active) in [18]; 2.35 µM (active) in test [12]; 0.166 µM (active) in test [19]; 590 nM (active) in test [13].

For the compound `CCC=CC[C@H]1C(=O)CC[C@@H]1CC(=O)OC`, the Potency entry in [1], in [2], in [3], in test [14], in test [15] and in [17] was “inactive” in each case. Besides, the Potency entry in [6], in test [11], in test [12], in [19] and in test [13] was “inactive” each time. For the same compound, in [16], the viability is 144%.

As for `C[C@@H]1[C@H](C)CC[C@]2(C(=O)O)CC[C@]3(C)C(=CC[C@@H]4[C@@]5(C)CC[C@H](O)C(C)(C)[C@H]5CC[C@]43C)[C@@H]12`, the Potency in [1] is 48.1 µM (active); in test [2], 38.2 µM (active); in [14], 34 µM (active); in [5], 1.52 µM (active); in [16], 24.1 µM (active); in test [7] it was 1.36 µM (active). Also, the Potency in test [11] is 12.1 µM (active); in [18], 27 µM (active); in test [12] it was 42.9 µM (active). Also, the Potency result in [3], in test [15], in test [10] and in [19] was “inactive” throughout.

For the compound `C[C@@H]1O[C@@H](O[C@H]2CC[C@@]3(C)[C@H](CC[C@@H]4[C@H]3C[C@@H](O)[C@]3(C)[C@@H](C5=CC(=O)OC5)CC[C@]43O)C2)C[C@H](O)[C@@H]1O[C@H]1C[C@H](O)[C@H](O[C@H]2C[C@H](O)[C@@H](O)[C@@H](C)O2)[C@H](C)O1` (stereo in doubt), the Potency was 0.121 µM (active) in test [1]; 0.152 µM (active) in test [2]; 0.171 µM (active) in test [3]; 0.34 µM (active) in [14]; 0.152 µM (active) in test [4]; 0.136 µM (active) in [5]. In addition, the Potency is 0.27 µM (active) in [15]; 0.303 µM (active) in test [16]; 0.121 µM (active) in test [17]; 0.152 µM (active) in test [6]; 0.0605 µM (active) in test [7]; 0.136 µM (active) in test [8]. In addition, the Potency in test [9] was 95.9 nM (active); in test [10], 0.215 µM (active); in test [11] it was 0.108 µM (active); in test [18] it was 0.215 µM (active); in test [12], 0.121 µM (active); in [19], 0.191 µM (active). The Potency in [13] was 95.9 nM (active).

With `COc1ccc(-c2nc3ccc(C4=NNC(=O)CC4C)cc3[nH]2)cc1` (stereo not given), the Potency entry in [1], in test [2], in test [3], in [14], in test [5] and in test [6] was “inactive” in each case. In addition, the Potency entry in [10], in [11], in test [18], in test [12], in test [19] and in test [13] was “inactive” in each case. The viability in test [16] was 101%.

`CN1CC(=O)NC1=NC(=O)Nc1cccc(Cl)c1`: the Potency is 14.8 µM (active) in [1]; 2.96 µM (active) in test [3]; 13.2 µM (active) in test [4]; 23.5 µM (active) in [5]; 18.7 µM (active) in [15]; 18.7 µM (active) in test [16]. For the same compound, the Potency in test [17] is 20.9 µM (active); in test [6], 23.5 µM (active); in [7] it was 29.6 µM (active); in [10], 20.9 µM (active); in test [11], 23.5 µM (active); in test [18], 14.8 µM (active). In addition, the Potency in test [19] is 11.8 µM (active). Also, the Potency result in test [2], in test [8], in test [12] and in test [13] was “inactive” in each case.

In the case of `CN1CCN(c2cccc(Nc3nc4c(-c5ccc(S(C)(=O)=O)cc5)cccn4n3)c2)CC1`, the Potency in test [1] was 14.8 µM (active); in test [2], 16.6 µM (active); in [3], 3.32 µM (active); in test [4] it was 0.743 µM (active); in [5] it was 4.69 µM (active); in test [15], 2.35 µM (active). Also, the Potency in test [16] was 18.7 µM (active); in test [17], 3.32 µM (active); in test [6] it was 0.833 µM (active); in [7], 0.372 µM (active); in [10] it was 1.05 µM (active); in [11] it was 7.43 µM (active). The Potency in test [18] is 9.35 µM (active); in test [13] it was 743 nM (active).

Take `CC(C)N(CCCNC(=O)Nc1ccc(C(C)(C)C)cc1)C[C@H]1O[C@@H](n2cc(Br)c3c(N)ncnc32)[C@H](O)[C@H]1O`: the Potency in [1] is 23.5 µM (active); in [2] it was 14.8 µM (active); in test [14], 20.9 µM (active); in test [17], 20.9 µM (active); in test [6] it was 20.9 µM (active); in test [7], 23.5 µM (active). The values for the Potency in test [11], in test [12] and in test [19] were 23.5 µM (active), 23.5 µM (active) and 18.7 µM (active), respectively. Moreover, in test [3], the Potency result is “inactive”.

In the case of `Cc1cnc(Nc2cccc(CN3CCOCC3)c2)nc1Nc1cccc(S(=O)(=O)NC(C)(C)C)c1`, the Potency in [1] is 14.8 µM (active); in test [2], 14.8 µM (active); in test [3] it was 5.26 µM (active); in test [14], 3.32 µM (active); in test [4], 1.05 µM (active); in [5], 3.72 µM (active). Besides, the Potency is 1.48 µM (active) in test [15]; 7.43 µM (active) in [16]; 1.18 µM (active) in test [6]; 1.05 µM (active) in test [7]; 2.96 µM (active) in [8]; 1180 nM (active) in test [9]. Further, the Potency is 1.87 µM (active) in test [10], 6.62 µM (active) in test [11] and 9.35 µM (active) in [12]. Moreover, the Potency result in test [17] was “inactive”.

Broadly, the viability is a read-out of living cells in per cent, often relative to untreated cells.
